Compound activity: PubChem, several laboratories
CYP2C19 activ – cytochrome P450 2C19 (human) activation. 96,000 tested, under 10 active. activation factor at 5 µM. P33261. AID 1025. recombinant CYP2C19, luciferin-H EGE luminescence; active compounds read high; 0 = fully inhibited enzyme, 1 = untreated enzyme;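 active = activation factor of at least 2 at 5 µM in the primary screen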;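 note: 0 = wells with 2.5 mM tranylcypromine and 1 = vehicle-only wells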
Cav32 inh – human Cav3.2 channel inhibition, primary screen | AID 449739 | actives 4% (n = 100,000) | Cav3.2-expressing cells, Fluo-4 calcium fluorescence FDSS; active compounds read low | B-score at 10 µM;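 active = single-dose well whose peak fluorescence ratio is a statistical outlier from its plate by either plate-standardised score or position-corrected B-score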
CYP2C9 act – CYP2C9 (human) activation; P11712; actives 1.4% (n = 96,000); AID 1024; activation factor at 5 µM; recombinant CYP2C9, luciferin-H conversion, luminescence; active compounds read high; factor 1 = untreated enzyme, 0 = blocked;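 active = activation factor of 2 or more for CYP2C9 at a 5 µM dose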;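 note: 0 = sulfaphenazole-blocked wells and 1 = vehicle-only wells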
CYP2C9 inh – blocks human cytochrome P450 2C9; AID 777; CYP2C9 Supersomes, luciferin-H conversion, luminescence; actives 20% (n = 96,000); inhibition, % at 5 µM; P11712;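 active = blocking of liver enzyme CYP2C9 beyond about 50% at 5 µM, limit read from the data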
CYP2C19 inh – inhibitors of human CYP2C19. CYP2C19 Supersomes, luciferin-H EGE luminescence, 30 min. inhibition, % at 5 µM. actives 21% (n = 96,000). AID 778;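 active = CYP2C19 inhibition above a set limit at 5 µM in the primary screen, cut at about 50% in these data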;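 note: plate controls were negative control wells for no effect and 2.5 mM tranylcypromine positive control for full effect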
* = called active by the depositor; · = no result shown. A selection: hits, their analogues and other compounds. The true share with any hit is near 27%.

SMILES	CYP2C19 activ	Cav32 inh	CYP2C9 act	CYP2C9 inh	CYP2C19 inh
Cc1ccc(CNC(=O)CSc2n[nH]c(N)n2)cc1	0.8	-0.744	0.9	14.4	20.4
Cc1cc(C)c2c(-n3cccc3)c(C(=O)NNS(=O)(=O)c3ccc(Br)cc3)sc2n1	·	-4.69*	·	·	·
Cc1cc(NC(=O)CSc2nnnn2Cc2ccccc2)no1	·	0.492	·	·	·
Cn1c(SCc2nc(-c3ccccc3)no2)nnc1-c1cccs1	·	0.173	·	·	·
CC(=O)c1c(C)[nH]c(C(=O)OCC(=O)NCCc2ccc(Cl)cc2)c1C	0.1	-3.02	0.1	87.3*	87.0*
CC(C)C(C(=O)Nc1ccc(N2CCOCC2)cc1)N1C(=O)c2ccccc2C1=O (centres undefined)	0.8	-0.0194	0.8	15.9	22.8
CCOc1ccc2nc(NS(=O)(=O)c3ccc(NC(C)=O)cc3)sc2c1	1	0.073	0.8	15.1	4.9
O=C(NCCN1CCN(c2ccccc2)CC1)C1CCN(S(=O)(=O)N2CCOCC2)CC1	1	-0.464	0.9	9.6	2.9
CCOC(=O)COc1ccc(S(=O)(=O)Nc2ccc3c(c2)OCO3)cc1	0.1	-1.24	0.3	67.2*	86.4*
O=c1ncc(F)c[nH]1	·	-0.84	·	·	·
O=C(NCc1cccs1)Nc1ccc2c(c1)OCO2	0.5	0.527	0.8	17.2	52.0*
CC(C)CC(C(=O)Nc1oc(-c2ccccc2)c(-c2ccccc2)c1C#N)N1C(=O)c2ccccc2C1=O (centres undefined)	·	-3.37	·	·	·
O=C(NCc1ccccc1)C(=O)NCC1OCCN1S(=O)(=O)c1ccc2c(c1)OCCO2 (centres undefined)	·	0.0127	·	·	·
CCOC(=O)C(Cc1ccc(NC(=O)/C(=C/c2ccc(OC(C)=O)cc2)NC(C)=O)cc1)N1C(=O)c2ccccc2C1=O (centres undefined)	0.7	-0.0475	0.4	59.7*	26.7
CCOC(=O)c1[nH]c(=O)[nH]c1CSc1nc(C)cc(C)n1	0.9	0.975	1.1	-13.9	6.9
CC1CCCN(C(=O)C(C)Sc2nc(-c3ccccc3)cc(C(F)(F)F)n2)C1 (centres undefined)	0.3	-1.84	0.4	60.2*	71.3*
CN(CCCNC(=O)Cn1cc2c(n1)CCCC2)C1CCCCC1	1	0.0705	1.1	-6.8	1.0
Cc1cc(Nc2ccccc2)n(-c2cccc(Cl)c2)n1	0.2	-2.69	0.2	77.7*	79.6*
CCn1c(SCC(=O)N2CCCc3ccccc32)nnc1-c1c[nH]c2ccccc12	0.2	-3.34	1.1	-11.6	75.7*
O=C(COc1ccc(Cl)cc1Cl)N1CCCCCC1	0.7	-0.852	1	0.5	29.1
Cc1c(C(=O)NCc2ccc3c(c2)OCO3)oc2ccc(S(=O)(=O)N3CCC(C)CC3)cc12	·	-4.79*	·	·	·
Cc1ccccc1-c1nc(S(=O)(=O)c2ccc(Br)cc2)c(NCc2cccnc2)o1	0.2	-2.54*	0.3	66.3*	82.0*
O=C(CSc1nc2ccccc2s1)Nc1ncccn1	0.6	0.34	1.1	-10.8	40.8
O=C(Cn1cc2c(n1)CCCC2)N1CCCc2ccccc21	0.7	1.45	0.6	35.1	27.5
CCN(C(=O)CCc1nc(-c2ccc(OC)cc2)no1)c1cc(OC)ccc1OC	0.4	-6.54*	0.3	74.9*	59.2*
SMILES	CYP2C19 activ	Cav32 inh	CYP2C9 act	CYP2C9 inh	CYP2C19 inh
CCCCC1=CC2=C(c3ccco3)C(=O)C(C)(OC(=O)c3ccc(OC)cc3)C(=O)C2=CN1c1ccccc1 (centres undefined)	·	-1.48	·	·	·
C=CCSc1nnc(CSc2nc3sc4c(c3c(=O)[nH]2)CCCC4)n1-c1ccccc1	0.6	-0.472	0.3	67.2*	37.1
O=C(NCc1ccco1)c1cccc(NC(=O)c2ccco2)c1	0.7	1.35	0.2	82.4*	29.9
CN(c1ccc(Cl)cc1)c1cc(=O)n(C)c2ccccc12	0	-3.38	0	96.6*	100.4*
O=C(NCc1ccccc1)c1onc(CSc2ccccc2)c1C(=O)NCC1CC1	·	-3.02	·	·	·
Cc1nnc(NC(=O)C2(c3ccccc3)CCOCC2)s1	0.5	0.326	0.8	18.0	50.4*
Cc1ccc(-c2[nH]c3ccccc3c2SCCNC(=O)c2ccc(S(=O)(=O)N3CCOCC3)cc2)cc1	·	-0.717	·	·	·
O=C1CCCc2c1cc(C(=O)Nc1ccc(Cl)cn1)c(=O)n2-c1ccccc1	0.8	-0.134	0.2	78.1*	16.2
COc1ccc(NC(=O)CSc2nnc(C3CCCCC3)n2-c2ccccc2)cc1	0.7	-6.15*	0.6	37.1	27.8
Cc1ccccc1OCCCCCn1ccnc1	0	-0.18	0	100.3*	100.4*
CNC(=S)NNC(=O)c1sccc1OCc1ccc(Cl)cc1Cl	0.9	0.379	0.9	6.5	6.4
COc1ccc(CCNC(=O)C2CC3Cn4c(nc5cc6ccccc6cc54)C3N2C)cc1 (centres undefined)	·	-0.264	·	·	·
COc1ccc(C2C(C(=O)OCC(=O)NC(C)(C)C)CCC(=O)N2c2ccc(C)cc2)cc1OC (centres undefined)	0.9	0.0641	0.7	25.9	13.4
CC(=O)c1sc(NC(=O)C2(F)C(F)(F)C(F)(F)C(F)(F)C(F)(F)C2(F)F)nc1C	1.1	-4.01*	0.2	84.8*	-6.0
O=C(NCCN1CCOCC1)c1ccc2ccccc2c1	0.5	·	1	2.4	45.4
COc1cc(Nc2ccccc2Cl)c([N+](=O)[O-])nc1[N+](=O)[O-]	0.2	0.247	0.9	8.1	80.9*
O=C(OCCCN=C1NS(=O)(=O)c2ccccc21)c1ccccc1F	0.7	0.75	0.7	28.2	27.6
CCOc1cccc(NCc2cc3c(C(C)(C)C)nn(-c4ccccc4)c3[nH]c2=O)c1	0.8	-1.62	0.3	74.7*	23.3
O=C1NC(c2ccc3c(c2)OCO3)Nc2ccccc21 (centres undefined)	0.4	·	0.8	16.9	62.4*
COc1ccccc1/C=C/C=N/N1CCN(Cc2cccc3ccccc23)CC1	0.9	·	1.1	-5.6	6.0
OC1(c2cccc(C(F)(F)F)c2)CCN(c2ncnc3c2[nH]c2ccc(F)cc23)CC1	0.3	·	0.1	85.2*	71.0*
CCCCn1nc(C(=O)O)ccc1=O	0.9	0.496	0.9	9.3	7.5
COc1ccc2nc(SCC(=O)Nc3ccc(S(=O)(=O)N4CCCC4)cc3)c(C#N)cc2c1	0.8	-0.92	0.1	91.1*	21.6
COC(=O)c1ccc(Cn2cc(Cl)cn2)cc1	0	-0.143	0.5	53.3*	99.2*
Cc1ccc(S(=O)(=O)NC(CC(=O)O)c2ccccc2)cc1 (centres undefined)	1.1	-0.137	0.9	10.3	-9.1
O=C(NCN1C(=O)C2C3C=CC(C3)C2C1=O)Nc1nccs1 (centres undefined)	·	-0.203	·	·	·
CCOc1cc(C)c(Cl)cc1S(=O)(=O)N(CC)CC	0.5	-3.06	2*	-99.6	52.6*
C=C(C)Cn1c(N2CC(C)CC(C)C2)nc2c1c(=O)[nH]c(=O)n2C (centres undefined)	·	-1.66	·	·	·
CC(C)OC(=O)C1=C2SCC(=O)N2C(N)=C(C#N)C1	0.2	0.521	0.9	5.5	76.3*
